The test system of the test is HepG2. Kind of test: GSK_TCMDC: Percent inhibition of human HepG2 cell line. Test compounds present at 10uM. The class given is functional.
In turn, `COc1ccc(-c2csc3ncnc(Cl)c23)cc1` had an Inhibition of 0%.

As for `Cc1ccccc1Nc1nc(Nc2ccccc2)c2ccccc2n1.Cl`, the Inhibition was 19%.

Take `Cc1cc(N)cc2nc(-c3ccc(N)cc3)[nH]c12`: the Inhibition came to 0%.

For `CC(CNC(=O)C(c1cc2ccccc2o1)N1CCN(C(c2ccccc2)c2ccccc2)CC1)c1ccccc1` (centres undefined), the Inhibition is listed as 2%.

`CCOc1cc2ncnc(Nc3ccc(OCc4ccccc4F)c(Cl)c3)c2cc1OCC.Cl`: the Inhibition is listed as 4%.

As to `Br.CCCc1cccc(C)c1OCCCON1C(=N)N=C(N)NC1(C)C`, the Inhibition amounted to 57%.

Consider `CCOc1c(OC)ccc2c1CCN(CCN1CCC(CNC(=O)c3ccc(-c4ccc(C(F)(F)F)cc4)cc3)CC1)C2`, for which the Inhibition came out at 54%.

The compound `COc1ccc(-c2nc(NCc3ccccc3)c3cc(OC)c(OC)cc3n2)cc1` gave an Inhibition of 15%.

The compound `CCN(CC)CCOc1ccc(C(O)(C#CC(O)(c2ccc(Br)cc2)c2ccc(OCCN(CC)CC)cc2)c2ccc(Br)cc2)cc1` (centres undefined) gave an Inhibition of 99%.

In the case of `Cn1nc(-c2ccc(S(=O)(=O)N3CCC(CCN4CCC(c5c[nH]c6ccccc56)CC4)CC3)s2)cc1C(F)(F)F`, the Inhibition is listed as 40%.

The compound `O=C(Nc1ccc(N2CCCN(Cc3cccc(F)c3)CC2)cc1)c1cccs1.O=C(O)C(F)(F)F` had an Inhibition of 2%.

The compound `CCOc1ccc2c(c1)C(C)(c1ccc3c(c1)C(C)CC(C)(C)N3)CC(C)(C)N2` (centres undefined) came in with an Inhibition of 5%.

`N#C/N=C(\NCCCCCCCCN/C(=N\C#N)NCCSCc1csc(N=C(N)N)n1)NCCCSc1csc(N=C(N)N)n1` came in with an Inhibition of 0%.

`CC(C)NCc1ccc(-c2cccc(-c3nc4cc(C(F)(F)F)ccc4[nH]3)c2)cc1.O=C(O)C(F)(F)F` yielded an Inhibition of 21%.

The term Inhibition denotes the relative decrease from the control value, in per cent. Low values mean little suppression, high ones strong suppression.

The values are drawn from ChEMBL document CHEMBL1157539, “Thousands of chemical starting points for antimalarial lead identification” (Nature, 2010).
